# 3T3 cytotox: NIH 3T3 cell cytotoxicity | NIH 3T3 viability, CellTiter-Glo ATP luminescence, 48-72 h | Potency, µM (series often up to 96.7 µM), for the others: top-dose activity change, negative = cytotoxicity, actives largely listed as inhibitors | 94,000 compounds, 4.3% hits | AID 1345082; note: nearly all actives have a fitted effect of over 55% in size
#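 Mouse fibroblast NIH 3T3 cells, 400 per well, received compound via pintool and were incubated for 48 or 72 hr prior to CellTiter-Glo ATP luminescence measurement.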
# HEK293 tox: HEK 293 cell cytotoxicity; HEK 293 viability, ATP luminescence (CellTiter-Glo), 48-72 h; Potency, µM (doses to about 115 µM), for the others: at the highest dose activity change, negative = cytotoxicity, usual class: inhibitors; 94,000 compounds, 6.6% hits; AID 1345083; note: nearly all actives have a fitted effect of over 60% in size
#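 HEK 293 cells seeded at 250 cells/well were exposed to compound for 48 or 72 hr at 37 degree Celsius. Viability taken as ATP content by CellTiter-Glo luminescence.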
# FLuc inh: blocks purified firefly luciferase enzyme activity; Potency, µM (doses to about 115 µM), hits mostly inhibitors; 76,000 compounds, 2.5% hits; purified P. pyralis luciferase, luminescence, biochemical; AID 1347043; P08659; note: nearly all actives have a fitted effect of over 65% in size
#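 Luminescence read by CCD imager after adding enzyme (10nM final) to wells holding compound, titrated in qHTS. Substrates 10uM each D-luciferin and ATP; buffer 50mM Tris acetate pH 7.5, 10mM Mg acetate, Tween-20, BSA.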
# NPR1 antag: blocks ANP-stimulated signaling of human Npr1 receptor; HEK293 hNpr1 GloSensor cGMP, ANP-stimulated luminescence; Potency, µM (top dose mostly 46.3 µM), inactives show at the highest dose activity change, negative = inhibition, most hits filed as inhibitors; 76,000 compounds, 1.6% hits; calls by dose curve; note: nearly all actives have a fitted effect of over 60% in size
#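 HEK293 cells stably expressing human Npr1 and cGMP GloSensor pGS-40F, loaded 2 h with 2% GloSensor reagent, given compound 30 min at room temperature. Luminescence read before and 20 min after 0.1 nM hNppA.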
# * marks the source's active call; other numbers are inactive results; i = inactive; u = inconclusive; x = not tested or not shown; ! = a repeat was not active; [ ] = dose if it differs, or a comment. A selection: hits, their analogues and other compounds. The true share with any hit is near 11%. Unless noted, calls come from the whole dose curve; as a rule, active = well fitted curve in the direction sought with a large enough effect; inconclusive = small, poorly fitted or top-dose-only effect, or another doubt; inactive = no such curve, though single readings can be large; an effect the other way counts as inactive or inconclusive. % is set by controls: 0 for no effect and ±100 for the full control effect; potency is the fitted concentration of half-maximal effect.
SMILES,3T3 cytotox,HEK293 tox,FLuc inh,NPR1 antag
O=C(Nc1cccc(Cl)c1)C1CCCN(Cc2cccc(-c3cccs3)c2)C1 (stereo unspecified),u,40µM*,x,x
O=C1CC(c2ccccc2)N(C(=O)CNC(=O)c2ccc3ccccc3n2)CCCCCN1 (stereo unspecified),-18%,-2%,i,-20%
CC(C)NC(=O)c1nc(-c2cccc(C(F)(F)F)c2)c2ccccn12,89µM*,79µM*,i,13%
CC(C)NC(=O)C1CCCN(Cc2cccc(-c3ccc(F)cc3F)c2)C1 (stereo unspecified),u,35µM*,x,x
CCCn1ncnc1C(C)Nc1cc(C(C)C)nc2cc(C)nn12 (stereo unspecified),35µM*,u,i,4%
COc1ccc(C(=O)N2CCC3(CC2)CCN(Cc2cccs2)c2ccccc2O3)cc1,u,40µM*,i,7%
Cc1ccc(-c2noc([C@@H]3C[C@@H](O)CN3C3CCCCC3)n2)cc1F,-29%[174 µM],-20%[172 µM],50µM*,3%[70.6 µM]
Cc1ccc(-c2ccccc2CN2CCC(C(=O)NCCc3ccccc3)CC2)cc1Cl,25µM*,40µM*!,x,x
COc1ccc(F)cc1-c1ccc(CN2CCCCC2C(=O)NCc2cccs2)cc1 (stereo unspecified),13µM*,u,x,x
CN(Cc1cccnc1)c1nc2c(c(=O)[nH]1)CCN(Cc1ccc(C(F)(F)F)cc1)CC2,u,32µM*,i,-17%
COc1cccc(CNC(=O)c2ccc3nnc(Cc4ccco4)n3c2)c1,u,0%[172 µM],x,x
CN1C[C@@H](F)[C@@H](OCc2nc3ccc(C(F)(F)F)cc3[nH]2)C1,u,-24%[172 µM],50µM*,-5%[70.6 µM]
COc1ccc2cc1Nc1ccc(cc1)C[C@H](NCC1CC1)C(=O)N(C)[C@@H](C(=O)NCc1ccccc1)C2,-11%,u,i,-14%
O=C1CC2(CCN(Cc3ccc(C(F)(F)F)cc3)CC2)Oc2ccccc21,u,25µM*,i,u
COc1ccc2c(c1)C(CNCc1ccccc1)=CC(C)(C)CO2,-28%,u,x,x
C[S+](=O)([O-])NCCn1ccc2cc(OC3CCN(C(=O)C4CCCC4)CC3)cnc21,100µM*,u,i,-27%[70.6 µM]
O=C1NCCCC[C@]12C[C@H](CO)[C@H](c1ccco1)N2[S+](=O)([O-])c1ccccc1,u,i,x,x
CC(=O)N1CCCN(C(=O)[C@@H]2Cc3cn(C)c4cccc(c34)[C@H](CC(C)C)N2)CC1,1%[138 µM],-2%[172 µM],i,1%[70.6 µM]
O=C(Cc1cnc[nH]1)N1Cc2ccccc2CC2(CCCN(CC3CCNCC3)C2)C1 (stereo unspecified),-1%,-10%,x,x
COc1ccccc1-c1cccc(C(=O)N2CCC[C@H]2C(=O)NCC(F)(F)F)c1,-16%,-10%,x,x
CC(C)NC(=O)N1CCCC1C(=O)N1CCCC(c2nc3ncccc3[nH]2)C1 (stereo unspecified),-13%,-1%,x,x
COC(=O)c1ccc2nc(C[C@@H]3C[C@@H](C(C)C)[C@H](CNCc4ccc(OC)cc4O)C=C3C)[nH]c2c1,25µM*,20µM*,i,-20%
COc1cccc(CN2CCOc3ccc(C(=O)NCc4ccc(C)cc4)cc3C2)c1,u,u,i,-25%
OCC1(CN2CCCC2)CCN(C/C=C/c2ccccc2)CC1,u,35µM*,i,3%
CCCS(=O)(=O)N(C)C1CCc2nn(CC3CC3)c(=O)n2CC1 (stereo unspecified),-13%,0%,i,1%
CCN1Cc2cc(OC)ccc2N(C[C@@H](O)COCc2ccccc2)CCC1=O,u,-22%,x,x
COc1cccc(CC(=O)N2CCC3(CC2)C(OC)C(=O)N3CC2CC2)c1 (stereo unspecified),-6%,-4%,x,x
O=C(c1ccc2ccccc2n1)N1CCC(c2n[nH]c(=O)n2-c2ccccc2)CC1,45µM*,4%,i,0%
O=C(CCCc1ccccc1)N1CCCCCC1c1nc(C2CC2)no1 (stereo unspecified),u,50µM*,i,-8%
O=C(Cc1ccc(F)cc1)N1CCC(C(=O)N2CCC(N3CCCC3=O)CC2)CC1,i,0%,x,x

# Assay outcomes deposited in PubChem by National Center for Advancing Translational Sciences (NCATS).
